Source: PubChem BioAssay (several laboratories)
KLK7 zymogen act: proKLK7 zymogen activators, primary screen, biochemical, fluorescence intensity; Kallikrein-7 (Homo sapiens), P49862; purified proKLK7, EDANS-DABCYL substrate fluorescence; 100% is mature enzyme control, 0% vehicle; activation, % at 7 µM; hit rate 0.9% among 370,000;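 active = activation above the mean of all tested compounds plus 3 SD, computed per campaign excluding outliers beyond control limits, cut at about 13% in these data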
Target sequence (P49862 whole entry, looked up): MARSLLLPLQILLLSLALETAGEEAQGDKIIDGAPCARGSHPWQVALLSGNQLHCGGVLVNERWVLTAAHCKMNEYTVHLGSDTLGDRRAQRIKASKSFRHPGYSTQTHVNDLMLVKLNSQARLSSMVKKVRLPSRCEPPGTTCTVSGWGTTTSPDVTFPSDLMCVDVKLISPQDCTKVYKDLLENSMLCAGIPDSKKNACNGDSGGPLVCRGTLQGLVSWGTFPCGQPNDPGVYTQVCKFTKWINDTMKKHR
rCAG RNA binder: binders of r(CAG) RNA repeats, primary screen, biochemical, fluorescence. r(CAG) RNA repeat, TO-PRO-1 dye displacement fluorescence. inhibition, % at 3 µM. hit rate 1.3% among 370,000;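 active = inhibition above the plate cutoff, the mean of all test compounds on that plate plus 3 SD, cut at about 35% in these data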;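 note: 0% = DMSO alone and 100% = 100 µM mitoxantrone as full dye displacement; higher means more dye released from RNA so lower well fluorescence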
ADAM17 inh: ADAM17 inhibitors, primary screen, biochemical, QFRET; Disintegrin and metalloproteinase domain-containing protein 17 (Homo sapiens), P78536; recombinant ADAM17, EDANS/DABCYL FRET peptide cleavage; inhibition, % at 6.95 µM; hit rate 0.83% among 370,000;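 active = inhibition above the mean of compounds lying between control limits plus 3 SD, set per campaign, cut at about 8.5% in these data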;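 note: 0% = DMSO-only wells as the low control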
ADAM10 inh: human ADAM10 inhibitors, primary screen, biochemical, QFRET, HTS. recombinant ADAM10, EDANS/DABCYL FRET peptide cleavage, 3 h. inhibition, % at 7 µM. hit rate 0.62% among 370,000. AID 720582, 2013;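 active = inhibition above a per-campaign cutoff equal to the mean of compounds falling between control-based bounds plus 3 SD, cut at about 20% in these data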;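 note: 0% = DMSO wells while the 100% control is not disclosed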
AHR act: AHR activators, primary screen, cell-based, luminescence, luciferase reporter, human. Aryl hydrocarbon receptor (Homo sapiens), P35869. AHR-responsive luciferase reporter cells. hit rate 2.5% among 320,000. AID 2796, 2010. activation, % at 5 µM; in the data active = activation above about 47%;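 note: 0% = vehicle wells and 100% = reference agonist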
NR3A LBD binder: binders of NR3A ligand-binding domain, primary screen, biophysical, differential scanning fluorimetry, uHTS | Glutamate receptor ionotropic, NMDA 3A (GRIN3A) ligand-binding domain | NR3A LBD differential scanning fluorimetry, Tm shift; 0% = protein alone, 100% = glycine-bound protein | Tm shift relative to glycine control, % at 25 µM | hit rate 2.5% among 340,000;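 active = melting temperature shift of at least 10% of the positive control shift, at one fixed dose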
rCAG bind conf: small molecules binding CAG repeat RNA – biochemical, fluorescence, confirmation; r(CAG) RNA repeat, TO-PRO-1 dye displacement fluorescence; AID 652065, 2013; shares compounds with rCAG RNA binder; inhibition, % at 3 µM; hit rate 70% among 4,300;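 active = inhibition above a per-plate cutoff, the mean inhibition of sample wells plus 3 SD, cut at about 35% in these data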;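 note: loss of TO-PRO-1 fluorescence as compound displaces dye from 1x1 AA loop RNA; 0% = DMSO only wells and 100% = 100 µM mitoxantrone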
DNA CAG counter: displacement of TO-PRO-1 from CAG DNA duplex, counter-screen for rCAG RNA repeat binder project, biochemical, fluorescence, TO-PRO-1 dye, d(CAG) DNA oligo; shares compounds with rCAG RNA binder; inhibition, % at 3 µM; hit rate 94% among 4,300; d(CAG) DNA oligo TO-PRO-1 dye displacement; AID 652068, 2013;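 active = inhibition above its plate's cutoff, the mean test-well inhibition plus 3 SD, cut at about 4.8% in these data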;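 note: 0% = DNA dye mix with DMSO and 100% = 100 µM mitoxantrone; hits displace the dye from DNA and so lower well fluorescence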
* hit, by the source's call; x = no result shown. An excerpt weighted towards active compounds, which were near 7% of everything screened.

SMILES	KLK7 zymogen act	rCAG RNA binder	ADAM17 inh	ADAM10 inh	AHR act	NR3A LBD binder	rCAG bind conf	DNA CAG counter
COc1ccc(-c2ccc3c(c2)c(Sc2ccccc2)c(-c2ccccc2)n3C)cc1	0	0	-5	-6	x	x	x	x
COc1cc(NC(=O)C2CCCN(S(=O)(=O)c3ccc(C)c(C)c3)C2)cc(OC)c1 (stereo not given)	0	4	8	18	x	x	x	x
Cc1nc(C)c(-c2csc(Nc3ccc(O)c(C(=O)O)c3)n2)s1	-1	35*	-12	-42	x	4	29	6.2*
O=C(NCc1cccnc1)c1cc(C2CCCN(S(=O)(=O)c3cccs3)C2)on1 (stereo not given)	0	1	-4	-6	x	x	x	x
CC(C)CN1CCC(=O)N(CCO)CC1	1	1	0	1	1	3	x	x
Nc1ccc(C(=O)N/N=C\c2cc(N=Nc3cccc4ccccc34)ccc2O)cc1	-1	39*	0	-1	35	8	29	15*
COC(=O)C1=C(O)/C(=C\c2ccc(CNC(=O)C(=O)Nc3ccc(C)c(C)c3)o2)N=C1C	1	56*	1	5	8	-26	24	12*
CCC(C)c1ccc(S(=O)(=O)N2CCN(c3ccccn3)CC2)cc1 (stereo not given)	0	-5	0	5	1	-1	x	x
COc1ccc(S(=O)(=O)NC(=O)C2(C)CCN2C(=O)Cc2ccc(C(C)(C)C)cc2)cc1 (stereo not given)	0	42*	-1	-2	x	x	25	4.8*
C/C(=N\Nc1ccc(Cl)c(C(=O)O)c1)c1ccc(Br)s1	0	43*	-3	0	0	-14	48*	13*
COC[C@@H](O)[C@H]1OCc2cc(OC)ccc2[C@@H]1/C=C/c1ccccc1	0	2	-1	-12	x	x	x	x
FC(F)(F)c1cc(Cl)c2nc(-c3cccc(Cl)c3)c(Cc3cccc(Cl)c3)n2c1	0	7	0	8	x	x	x	x
CC(C)(C)c1ccc(S(=O)(=O)NC(=O)C2(C)CCN2C(=O)c2cccc3ccccc23)cc1 (stereo not given)	1	57*	-1	-12	x	x	52*	16*
NS(=O)(=O)c1ccc(NC(=S)NC(=O)/C=C/c2ccco2)cc1	0	40*	-4	0	3	-5	24	11*
O=C(Nc1ccc(F)cc1)OCc1cn(Cc2ccccc2)nn1	0	3	-4	-1	x	x	x	x
Cc1ccc(NC(=O)c2sccc2-n2cccc2)c(C)c1	0	0	-5	-17	11	2	x	x
COc1ccc(NS(=O)(=O)c2ccc(NC(=S)NC(=O)/C=C/c3ccccc3)cc2)nn1	1	40*	-1	2	7	-8	51*	17*
CCN(CC)S(=O)(=O)c1ccc(NC(=O)c2ccc(Sc3nncn3C)c([N+](=O)[O-])c2)cc1	0	36*	0	5	-1	-5	13	5.8*
